Autofluor counter: counter-screen for toxin protease inhibitors: compound fluorescence; compound autofluorescence counterscreen, microsphere flow cytometry; hits give high values; fluorescence intensity (concentration not given with the values); hit rate 3.1% among 360,000; in the data active = fluorescence intensity above about 16000; inconclusive = no clear call, values can overlap the other calls
BoNT A protease: BoNT/A light chain protease inhibitors, primary screen, biochemical, flow cytometry, MLPCN library; inhibition, % at 10 µM; hit rate 0.17% among 360,000; multiplex microsphere protease substrate cleavage
SARS 3CLpro inh: SARS-CoV 3CLpro protease inhibitors, primary screen, biochemical, quenched FRET; Replicase polyprotein 1ab (Severe acute respiratory syndrome coronavirus), P0C6X7; recombinant SARS-CoV 3CLpro, quenched FRET peptide cleavage; inhibition, % at 6 µM; hit rate 0.14% among 290,000; in the data active = inhibition above about 12%
Anthrax LF prot: Bacillus anthracis LF protease inhibitors, primary screen, biochemical, multiplex microsphere, MLPCN library; inhibition, % at 10 µM; AID 588501, 2011; hit rate 0.12% among 360,000; multiplex microsphere protease cleavage assay; Lethal factor (Bacillus anthracis), P15917
Target sequence (P15917 whole entry, looked up): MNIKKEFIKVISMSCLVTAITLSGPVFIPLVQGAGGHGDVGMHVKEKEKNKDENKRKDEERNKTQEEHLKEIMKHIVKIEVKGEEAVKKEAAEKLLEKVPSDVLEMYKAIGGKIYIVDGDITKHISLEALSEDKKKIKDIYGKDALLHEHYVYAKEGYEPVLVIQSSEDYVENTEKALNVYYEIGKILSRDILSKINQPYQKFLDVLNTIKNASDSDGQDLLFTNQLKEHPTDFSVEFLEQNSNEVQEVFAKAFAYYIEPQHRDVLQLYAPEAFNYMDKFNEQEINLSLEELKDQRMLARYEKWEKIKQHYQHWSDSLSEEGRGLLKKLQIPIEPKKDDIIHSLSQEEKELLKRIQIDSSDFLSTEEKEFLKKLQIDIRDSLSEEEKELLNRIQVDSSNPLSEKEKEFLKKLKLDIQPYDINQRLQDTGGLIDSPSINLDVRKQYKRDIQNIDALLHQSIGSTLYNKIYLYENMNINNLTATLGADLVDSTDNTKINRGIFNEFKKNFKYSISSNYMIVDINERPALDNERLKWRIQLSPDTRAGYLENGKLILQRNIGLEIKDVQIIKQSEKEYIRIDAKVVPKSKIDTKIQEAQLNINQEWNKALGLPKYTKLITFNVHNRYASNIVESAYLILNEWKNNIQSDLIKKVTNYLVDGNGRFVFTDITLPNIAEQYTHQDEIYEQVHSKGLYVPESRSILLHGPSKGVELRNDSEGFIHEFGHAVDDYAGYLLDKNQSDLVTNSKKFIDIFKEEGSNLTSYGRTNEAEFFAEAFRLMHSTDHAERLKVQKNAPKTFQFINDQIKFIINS
BoNT F protease: BoNT/F light chain protease inhibitors, primary screen, biochemical, flow cytometry, MLPCN library; AID 588497, 2011; hit rate 0.22% among 360,000; Multiplex microsphere protease cleavage assay; inhibition, % at 10 µM; in the data active = inhibition above about 35%, passing the limit was not always enough; inconclusive = no clear call, values can overlap the other calls
BJeLR viability: MLPCN primary cell-based screen for lethality selective to Ras in HRASV12 cells; inhibition, % (no concentration beside the values); BJeLR (HRASV12) viability, CellTiter-Glo ATP luminescence, 48 h; hit rate 0.17% among 300,000; in the data active = inhibition above about 50%; inconclusive = no clear call, values can overlap the other calls
A number is an active result. Compounds with a hit are over-represented: about 3.6% of the library has one in this group of screens. Rule as the data show it, unless noted: active = inhibition above about 30%; inconclusive = no clear call, values can overlap the other calls; inactive = below that.

How did CCOC(=O)C1=C(O)CSC1=Nc1ccc(Cl)cc1 do in these assays?
Autofluor counter: 16689; BoNT A protease: inactive; SARS 3CLpro inh: inactive; Anthrax LF prot: inactive; BoNT F protease: inactive; BJeLR viability: inactive

What do the screens show for `COC(=O)CSc1nnc(C)n1-c1cccc(C#N)c1`?
Autofluor counter: 17539; BoNT A protease: inactive; SARS 3CLpro inh: inactive; Anthrax LF prot: inactive; BoNT F protease: inactive; BJeLR viability: inactive

What do the screens show for `O=C(c1ccncc1)N1CCN(C(=O)c2ccncc2)CC1`?
Autofluor counter: 22332; BoNT A protease: inactive; SARS 3CLpro inh: inactive; Anthrax LF prot: inactive; BoNT F protease: inactive; BJeLR viability: inactive

How did O=C(CSc1ncnc2nc[nH]c12)NCCc1ccccc1 do in these assays?
Autofluor counter: inactive; BoNT A protease: inactive; SARS 3CLpro inh: inactive; Anthrax LF prot: inactive; BoNT F protease: inactive; BJeLR viability: inactive

How did CCOC(=O)COn1c(=O)c(-c2ccccc2)[n+]([O-])c2ccccc21 do in these assays?
Autofluor counter: inactive; BoNT A protease: inactive; SARS 3CLpro inh: inactive; Anthrax LF prot: 30; BoNT F protease: inactive; BJeLR viability: inactive

What do the screens show for `Cc1ccccc1NC(=O)Cc1nnc(SCC(=O)c2ccc(Br)cc2)n1C`?
Autofluor counter: 18692; BoNT A protease: inconclusive; SARS 3CLpro inh: inactive; Anthrax LF prot: inactive; BoNT F protease: inactive; BJeLR viability: inactive

How did Cc1ccc(S(=O)(=O)N[C@@H](CC(C)C)C(=O)NCc2ccco2)cc1 do in these assays?
Autofluor counter: 23101; BoNT A protease: inconclusive; SARS 3CLpro inh: inactive; Anthrax LF prot: inactive; BoNT F protease: inactive; BJeLR viability: inactive

Results for CC(C)(C)c1ccc(Oc2ncccc2NC(=O)c2cccs2)cc1 ?
SARS 3CLpro inh: inactive; BJeLR viability: inactive

What do the screens show for `CC1(C)CC(=O)C=C(NNC(=O)c2cccnc2)C1`?
Autofluor counter: inactive; BoNT A protease: inactive; SARS 3CLpro inh: inactive; Anthrax LF prot: inconclusive; BoNT F protease: inactive; BJeLR viability: inactive

Results for COc1ccc(-c2c(C)n([O-])c(C)c(-c3ccccc3)[n+]2=O)cc1OC ?
Autofluor counter: 21301; BoNT A protease: inactive; SARS 3CLpro inh: inactive; Anthrax LF prot: inactive; BoNT F protease: inactive; BJeLR viability: inactive

What do the screens show for `COc1ccccc1C(=O)Nc1ccc2c(c1)nc(CCNC(=O)c1ccccc1)n2C`?
Autofluor counter: inactive; BoNT A protease: inactive; SARS 3CLpro inh: inactive; Anthrax LF prot: inactive; BoNT F protease: inactive; BJeLR viability: inactive

Results for O=C(COC(=O)/C=C/c1cccc(F)c1)NCc1ccc2c(c1)OCO2 ?
Autofluor counter: inactive; BoNT A protease: inactive; Anthrax LF prot: inactive; BoNT F protease: inactive

Results for COC(=O)c1ccc(NC(=O)CSc2nnc(-c3ccccc3)n2C)cc1 ?
Autofluor counter: inactive; BoNT A protease: inactive; SARS 3CLpro inh: inactive; Anthrax LF prot: inactive; BoNT F protease: inactive; BJeLR viability: inactive

Results for Cc1ccc(C(=O)COC(=O)c2cnccn2)cc1 ?
Autofluor counter: inactive; BoNT A protease: inactive; SARS 3CLpro inh: inactive; Anthrax LF prot: inactive; BoNT F protease: inactive; BJeLR viability: inactive

How did COC(=O)C1=CN(Cc2ccccc2)C=C(C(=O)OC)C1c1ccc(O)c(OC)c1 do in these assays?
Autofluor counter: inactive; BoNT A protease: inactive; SARS 3CLpro inh: inactive; Anthrax LF prot: inactive; BoNT F protease: inactive; BJeLR viability: inactive

Results for CC(C)C1Oc2ccccc2N(CC(=O)NCCCN2C(C)CCCC2C)C1=O (configuration not stated) ?
Autofluor counter: 23299; BoNT A protease: inactive; SARS 3CLpro inh: inactive; Anthrax LF prot: inactive; BoNT F protease: inactive; BJeLR viability: inactive

How did CC1(C)C=Cc2cc(-c3coc4cc(O)cc(O)c4c3=O)cc(O)c2O1 do in these assays?
Autofluor counter: inactive; BoNT A protease: inactive; Anthrax LF prot: inactive; BoNT F protease: inactive; BJeLR viability: inactive

Results for CCc1ccc2c(c1)[C@]1(C(=O)N2)[C@@H]2C(=O)N(Cc3ccccc3)C(=O)[C@@H]2[C@@H]2CCCN21 ?
Autofluor counter: 21738; BoNT A protease: inactive; SARS 3CLpro inh: inactive; Anthrax LF prot: inactive; BoNT F protease: inactive; BJeLR viability: inactive

What do the screens show for `O=S(=O)(c1ccccc1)c1nc(-c2ccc(Cl)cc2)oc1NCCCN1CCOCC1`?
Autofluor counter: inactive; BoNT A protease: inactive; Anthrax LF prot: inactive; BoNT F protease: inactive

What do the screens show for `CC1CCN(CC(=O)Nc2ccc(S(=O)(=O)N3CCC(C)CC3)cc2)CC1`?
Autofluor counter: inactive; BoNT A protease: inactive; SARS 3CLpro inh: inactive; Anthrax LF prot: inactive; BoNT F protease: inactive; BJeLR viability: inactive

What do the screens show for `CN(c1ccc(C(=O)NCc2ccc3c(c2)OCO3)cc1)S(C)(=O)=O`?
Autofluor counter: 22044; BoNT A protease: inactive; SARS 3CLpro inh: inactive; Anthrax LF prot: inactive; BoNT F protease: inactive; BJeLR viability: inactive

What do the screens show for `O=C1/C(=C/c2ccc(O)cc2)SC(=S)N1CC1CCCO1` (configuration not stated)?
Autofluor counter: inactive; BoNT A protease: inactive; SARS 3CLpro inh: inactive; Anthrax LF prot: inactive; BoNT F protease: inactive; BJeLR viability: inactive

What do the screens show for `COc1ccccc1Oc1coc2cc(OC(=O)N3CCOCC3)ccc2c1=O`?
Autofluor counter: 22043; BoNT A protease: inactive; SARS 3CLpro inh: inactive; Anthrax LF prot: inactive; BoNT F protease: inactive; BJeLR viability: inactive

Results for NC1=NC2(CCCCC2)N=C(Nc2ccc(F)cc2F)N1 ?
Autofluor counter: 24883; BoNT A protease: inactive; SARS 3CLpro inh: inactive; Anthrax LF prot: inactive; BoNT F protease: inactive; BJeLR viability: inactive

What do the screens show for `Cc1ccc(C(=O)N/C(=C\c2cccs2)C(=O)NCCCn2ccnc2)cc1`?
Autofluor counter: inactive; BoNT A protease: inactive; SARS 3CLpro inh: inactive; Anthrax LF prot: inactive; BoNT F protease: inactive; BJeLR viability: inactive

What do the screens show for `COc1ccccc1-c1cc(C(=O)Nc2ccc(F)cc2F)no1`?
Autofluor counter: 20081; BoNT A protease: inactive; SARS 3CLpro inh: inactive; Anthrax LF prot: inactive; BoNT F protease: inactive; BJeLR viability: inactive

Results for O=C(c1ccc2c(c1)N(Cc1ccccc1)C(=O)c1ccccc1S2)N1CCCC1 ?
Autofluor counter: 21624; BoNT A protease: inconclusive; SARS 3CLpro inh: inactive; Anthrax LF prot: inactive; BoNT F protease: inactive; BJeLR viability: inactive

How did CCNc1nc(Oc2ccc(C(=O)OC)cc2)nc(SC)n1 do in these assays?
Autofluor counter: 22097; BoNT A protease: inactive; SARS 3CLpro inh: inactive; Anthrax LF prot: inactive; BoNT F protease: inactive; BJeLR viability: inactive

How did CC12CCC(C(=O)NCCN3CCCCC3)(CC1=O)C2(C)C (configuration not stated) do in these assays?
Autofluor counter: inactive; BoNT A protease: inactive; SARS 3CLpro inh: inactive; Anthrax LF prot: inactive; BoNT F protease: inactive; BJeLR viability: inactive
